Records with an inconclusive call do not appear. Calls of active or inactive are those of the source. Calls come from the whole dose curve.
Experiment: Validation screen for inhibitors of Lassa infection (AID 463096)
Conditions: Lassa virus infection, cell-based; series mostly up to 46.1 µM

Row | SMILES | outcome
1 | CC[N+](CC)(CC)CCOc1cccc(OCC[N+](CC)(CC)CC)c1OCC[N+](CC)(CC)CC | inactive
2 | CC(C)(Oc1ccc(C2CC2(Cl)Cl)cc1)C(=O)O (stereo not drawn) | inactive
3 | CN1C(C(=O)Nc2ccccn2)=C(O)c2ccccc2S1(=O)=O | inactive
4 | CN=C(NC#N)Nc1ccc(C2=NNC(=O)CC2C)cc1 (stereo not drawn) | inactive
5 | COc1ccc2cc([C@H](C)C(=O)O)ccc2c1 | inactive
6 | CN1CCN(CC(=O)N2c3ccccc3C(=O)Nc3cccnc32)CC1 | inactive
7 | CC(=O)Oc1cc(C(C)C)c(OCCN(C)C)cc1C | inactive
8 | C[N+](C)(C)CCOC(N)=O | inactive
9 | C=CC(N)CCC(=O)O (stereo not drawn) | inactive
10 | NC1CCN(c2cccc(Cl)n2)CC1 | inactive
11 | CN(C)CCOC(=O)COc1ccc(Cl)cc1 | inactive
12 | Cc1scc2c1N(C(=O)CN1CCN(C)CC1)c1ccccc1NC2=O | inactive
13 | N[C@@H](COP(=O)(O)O)C(=O)O | inactive
14 | CN(C)C(=O)Oc1ccc[n+](C)c1 | inactive
15 | NC(=O)c1ncn([C@@H]2O[C@H](CO)[C@@H](O)[C@H]2O)c1O | inactive
16 | Nc1ccc(S(=O)(=O)Nc2ccnn2-c2ccccc2)cc1 | inactive
17 | CCN1CCC[C@H]1CNC(=O)c1c(O)c(Cl)cc(Cl)c1OC | inactive

Row | SMILES | outcome
18 | CCn1cc(C(=O)O)c(=O)c2cc(F)c(N3CCNC(C)C3)c(F)c21 (stereo not drawn) | inactive
19 | CCN1CCC[C@H]1CNC(=O)c1cc(S(N)(=O)=O)ccc1OC | inactive
20 | O=C(O)CCCCCCCC(=O)O | inactive
21 | CCN(CC)CCOC(=O)c1ccc(N)cc1 | inactive
22 | Cc1nc2ccccn2c(=O)c1CCN1CCC(C(=O)c2ccc(F)cc2)CC1 | inactive
23 | CCN(CC)CCNC(=O)c1ccc(N)cc1 | inactive
24 | NC/C=C/C(=O)O | inactive
25 | NCCCCCC(=O)O | inactive
26 | Cc1ccc(Cl)c(Nc2ccccc2C(=O)O)c1Cl | inactive
27 | Clc1cccc(Cl)c1NC1=NCCN1 | inactive
28 | CC(=O)c1ccc(S(=O)(=O)NC(=O)NC2CCCCC2)cc1 | inactive
29 | NC(=O)N1c2ccccc2C=Cc2ccccc21 | inactive
30 | CCn1nc(C(=O)O)c(=O)c2cc3c(cc21)OCO3 | inactive
31 | O=c1c(-c2ccc(O)cc2)coc2cc(O)cc(O)c12 | inactive
32 | CN=C(NC#N)NCCSCc1nc[nH]c1C | inactive
33 | CO[C@@]1(NC(=O)CSCC#N)C(=O)N2C(C(=O)O)=C(CSc3nnnn3C)CS[C@@H]21 | inactive

From PubChem BioAssay (NCATS)
